# Pf growth 96h: P. falciparum growth inhibition at 96 hours; AID 504834; actives 6.9% (n = 320,000); P. falciparum luciferase reporter growth, 96 h; Potency, µM (series often up to 28.7 µM), for the others: at the highest dose activity change, negative = inhibition, hits mostly inhibitors; note: potency is the fitted concentration of half-maximal effect
#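 Two-generation exposure (96 h) targets delayed-death phenotype. Reporter parasites carrying integrated firefly luciferase, in red cells at 2% hematocrit and 0.05% parasitemia final, kept at 37 C, 5% CO2; luminescence loss indicates inhibition.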
# Pf growth 48h: inhibits P. falciparum growth in the first generation, 48 h | P. falciparum luciferase growth in erythrocytes, 48 h | Potency, µM (titrated, usually from 28.7 µM), for inactives: at the highest dose activity change, negative = inhibition, usual class: inhibitors | actives 5.9% (n = 310,000); note: potency is the fitted concentration of half-maximal effect
#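 A one-generation exposure of luciferase-tagged malaria parasites in RPMI 1640/Albumax erythrocyte culture, 37 C and 5% CO2. Inhibition is inferred from decreased luminescence after adding detection reagent.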
# Sm TGR inh: blocks Schistosoma mansoni thioredoxin glutathione reductase. Q962Y6. purified TGR, DTNB reduction, TNB absorbance 405 nm. Potency, µM (titrated, usually from 114 µM), inactives show top-dose activity change, negative = inhibition, hits mostly inhibitors. actives 3% (n = 360,000). AID 485364; note: potency is the fitted concentration of half-maximal effect; nearly all actives have a fitted effect of over 60% in size
#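 Kinetic colorimetric format: TGR-catalysed, NADPH-driven DTNB reduction monitored via TNB absorbance. Enzyme dispensed at 20 nM; compound exposure 15 min at room temperature before reaction start.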
# Giardia FBPA inh-1: blocks Giardia fructose-bisphosphate aldolase activity; purified Giardia FBPA; actives 0.71% (n = 290,000); Potency, µM (titrated, usually from 59.6 µM), for inactives: at the highest dose activity, negative = inhibition, usual class: inhibitors; A8B2U2; note: potency is the fitted concentration of half-maximal effect; nearly all actives have a fitted effect of over 55% in size
# Target sequence (A8B2U2 whole entry, looked up): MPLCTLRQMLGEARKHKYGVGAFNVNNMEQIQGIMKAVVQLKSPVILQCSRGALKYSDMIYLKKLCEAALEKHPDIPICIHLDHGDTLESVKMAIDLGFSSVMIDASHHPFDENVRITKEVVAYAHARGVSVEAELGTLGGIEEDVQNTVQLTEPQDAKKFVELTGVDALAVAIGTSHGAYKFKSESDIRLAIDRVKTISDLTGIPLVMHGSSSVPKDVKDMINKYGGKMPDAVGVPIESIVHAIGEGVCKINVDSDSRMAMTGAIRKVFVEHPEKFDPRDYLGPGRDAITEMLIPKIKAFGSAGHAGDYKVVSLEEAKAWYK
#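 40 nM FBPA preincubated 10 min at RT with compound (up to 57.5 uM final), then substrate plus GAPDH/TPI/NAD/arsenate coupling and diaphorase/resazurin added. Fluorescence read after 20 min at RT, 525/598 nm.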
# HCMV inh: inhibitors of human cytomegalovirus. actives 4.5% (n = 410,000). activity change, negative = inhibition, % at 57.5 µM. AID 1259415. HFF cells, HCMV-luciferase reporter, 72 h; active compounds read low; in the data active = activity change below about -60%; inconclusive = no clear call, values can overlap the other calls; inactive = above about -39%
#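 Compounds were evaluated in HFFs infected with an HCMV luciferase reporter virus (MOI 1 PFU/cell). Luciferase in lysates collected 72 h post infection served as the replication measure.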
# Giardia growth: blocks growth of Giardia lamblia trophozoites; shares compounds with Giardia FBPA inh-1; AID 2785; Potency, µM (doses to about 57.5 µM), for the others: top-dose activity change, negative = inhibition, hits mostly inhibitors; Giardia lamblia trophozoite growth inhibition; actives 5% (n = 1,500);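 note: potency is the fitted concentration of half-maximal effect; trophozoites exposed to compound for 48 h at 37 °C; nearly all actives have a fitted effect of over 70% in size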
# Mammal cell tox: counter-screen for Giardia aldolase inhibitors: mammalian cell toxicity | shares compounds with Giardia FBPA inh-1 | mammalian cell viability counter-screen, qHTS | Potency, µM (titrated, usually from 57.5 µM), for inactives: at the top dose viability change, negative = toxicity, most hits filed as inhibitors | actives 4% (n = 1,500) | AID 2786;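 note: Chinese hamster ovary cells used as mammalian cytotoxicity surrogate; viability measured as cellular ATP by luminescence; potency is the fitted concentration of half-maximal effect; compound exposure lasted 48 h before reading; nearly all actives have a fitted effect of over 60% in size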
# Giardia FBPA inh-2: confirmation of Giardia fructose-bisphosphate aldolase inhibitors; shares compounds with Giardia FBPA inh-1; purified Giardia aldolase enzyme activity, qHTS; Potency, µM (doses to about 57.5 µM), for inactives: at the top dose activity change, negative = inhibition, hits mostly inhibitors; actives 5% (n = 1,500); AID 2787; note: potency is the fitted concentration of half-maximal effect; nearly all actives have a fitted effect of over 45% in size
# Rabbit FBPA inh: selectivity test for Giardia aldolase inhibitors: rabbit aldolase; shares compounds with Giardia FBPA inh-1; Rabbit muscle FBPA enzyme inhibition, selectivity counter-screen; Potency, µM (doses to about 57.5 µM), without a hit: top-dose activity, negative = inhibition, most hits filed as inhibitors; actives 4% (n = 1,500); AID 2794; note: potency is the fitted concentration of half-maximal effect; nearly all actives have a fitted effect of over 60% in size
# GAPDH counter: GAPDH inhibition flagged for Giardia aldolase hits | shares compounds with Giardia FBPA inh-1 | GAPDH coupling enzyme counterscreen, biochemical, qHTS | Potency, µM (series often up to 57.5 µM), for the others: top-dose activity change, negative = inhibition, actives largely listed as inhibitors | actives 6% (n = 1,500) | AID 2795; note: potency is the fitted concentration of half-maximal effect; nearly all actives have a fitted effect of over 55% in size
# Starred values were filed as active, the others as inactive; ? = inconclusive; . = no result given; [ ] = another dose, or the depositor's remark. Only some compounds are listed: those with a hit (about 14% of all), similar ones and a draw of the others. Unless noted, calls come from the whole dose curve; as a rule, active = well fitted curve in the direction sought with a large enough effect; inconclusive = small, poorly fitted or top-dose-only effect, or another doubt; inactive = no such curve, though single readings can be large; an effect the other way counts as inactive or inconclusive. % is set by controls: 0 for no effect and ±100 for the full control effect.
SMILES,Pf growth 96h,Pf growth 48h,Sm TGR inh,Giardia FBPA inh-1,HCMV inh,Giardia growth,Mammal cell tox,Giardia FBPA inh-2,Rabbit FBPA inh,GAPDH counter
O=[N+]([O-])c1ccccc1CN1CCN(Cc2c[nH]c3ccccc23)CC1,?,-22%,-11%,20µM*,-28,5%[10.4 µM],-23%,1%,3%,5%
O=S(=O)(N1CC[C@@]23C1=CC=C[C@@H]2N(S(=O)(=O)C(F)(F)F)c1ccccc13)C(F)(F)F,.,.,.,.,35,.,.,.,.,.
Cc1ccc(S(=O)(=O)C[C@@H]2OC[C@H](C)N2S(=O)(=O)c2ccc(C)cc2)cc1,.,.,.,.,11,.,.,.,.,.
Fc1ccc(Nc2ccnc(-c3ccccc3C(F)(F)F)n2)cc1,.,.,.,-5%,.,.,.,.,.,.
O=C(COc1ccc(Cl)cc1)N1CCN(Cc2ccc([N+](=O)[O-])cc2)CC1,?,?,-3%,22µM*,?,-8%[10.4 µM],-5%,-2%,2%,8%
Cc1nc(NC(=O)CN2CCCCC2)sc1C(=O)N(C)C,-16%,0%,10%,3.2µM*,-10,-7%[38.3 µM],4%,-9%,8%,-5%
CCn1c(O)c(C(c2ccccn2)c2c(O)n(CC)c(=S)[nH]c2=O)c(=O)[nH]c1=S,8%,-9%,-21%,18µM*,22,18%[10.4 µM],5%,-6%,12%,11%
O=C(NCc1ccccn1)C(=O)C1C(=O)Nc2ccccc21 (centres undefined),50%,13%,2%,-2%,50,.,.,.,.,.
CC(C)(C)c1cc(C(=S)N2CCN(CCO)CC2)cc(C(C)(C)C)c1O,-2%,?,0%,10µM*,-9,-4%[10.4 µM],-4%,-12%,?,?
C[C@H](NC(=O)c1ccccc1)C(=O)Nc1nc(-c2ccccn2)cs1,-10%,?,3%,5.6µM*,-1,?,-14%,1%,-3%,-3%
CC1(C)C(=O)NC2=C1C(=O)C(=O)c1ccccc12,.,.,.,0.16µM*,.,16µM*,20µM*,1.1µM*,0.89µM*,1.3µM*
Nc1ccc2nc(Cc3ccccc3)[nH]c2c1,10µM*,9.3µM*,0%,16µM*,4,-6%[10.4 µM],-8%,-16%,-9%,-3%
CCOC(=O)c1oc2c(O)c(O)ccc2c(=O)c1-c1nncn1-c1ccccc1,?,?,-3%,4.5µM*,79,-28%,-20%,?,?,-18%
C/C(=N\NC(N)=S)c1ccc2c(c1)OCCO2,?,-14%,-10%,18µM*,31,?,-10%,11%,8%,9%
COc1cc(/C=N/Nc2nc(C)cc(C)n2)cc(OC)c1OC,?,-9%,0%,16µM*,-16,6%,2%,2%,0%,10%
CCOC(=O)c1c(C)[nH]c(C)c1S(=O)(=O)N(C)CC(=O)NCc1ccc(Cl)cc1,.,.,22%,.,-3,.,.,.,.,.
CCN(CC)S(=O)(=O)c1ccc(S(=O)(=O)N2CCC(C(=O)NC3CCN(Cc4ccccc4)CC3)CC2)cc1,?,-11%,?,1%,.,.,.,.,.,.
Cc1ccc(C2CC(=O)c3cnc(N4CCN(c5ccccc5)CC4)nc3C2)cc1 (centres undefined),.,0%,3%,4%,23,.,.,.,.,.
CCN1CCN(c2ccc(NC(=O)c3ccc(Br)o3)cc2)CC1,44%,58%,-22%,1%,50,.,.,.,.,.

# From PubChem
